# CtBP-E1A inh – inhibitors of CtBP/E1A interaction; AlphaScreen GST-E1A/His-CtBP binding, 1536-well; hits give low values; activity change, % (concentration not given with the values); 0.49% of 340,000 active; AID 651724; in the data active = activity change below about -65%; inconclusive = mostly about -30% to -63%
#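 In 5 uL wells, 23 nL compound meets equimolar GST-E1A and His-CtBP (5X stock 125 nM each) for 2 h, 37 °C. Beads (5X, 50 ug/mL) then 1 h, 37 °C, dark.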
# DT40 TDP1 no CPT – qHTS for Inhibitors of human tyrosyl-DNA phosphodiesterase 1 (TDP1): qHTS in cells in absence of CPT | Potency, µM (series often up to 46.2 µM), for inactives: at the highest dose activity change, negative = growth inhibition, usual class: inhibitors | DT40 Tdp1-/- hTDP1 cells, no CPT, ATP luminescence, 48 h | AID 686978, 2013 | 15% of 420,000 active; also: potency is read from the fitted curve at half-maximal effect; nearly all actives have a fitted effect of over 55% in size
#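 Luminescent ATP content (CellTiter-Glo) served as the growth readout. Knockout chicken DT40 cells expressing human TDP1 were exposed to compounds without camptothecin for a minimum 48 hr at 37 °C.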
# IL-1B inflam inh – inhibitors of inflammasome signaling (IL-1 beta secretion). AID 743279. 4.7% of 360,000 active. activity change, % at 57.5 µM. THP-1 LPS/ATP IL-1B secretion, AlphaLISA, 16 h; hits give low values; in the data active = activity change below about -50%; inconclusive = mostly about -30% to -49%
#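 THP-1 cells pretreated 1 hr with compounds (up to 57.5 uM final), then stimulated with LPS (250 ng/mL final) plus ATP (1.25 mM final); secreted IL-1B measured by AlphaLISA after 16 hr, decreased signal indicating inhibition.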
# TDP1 cell CPT – DT40-hTDP1 cell growth loss with CPT | chicken DT40 Tdp1-/-;hTDP1 cells + 20 nM CPT, ATP luminescence, 48 h | Potency, µM (top dose mostly 46.2 µM), for the others: at the highest dose activity change, negative = growth inhibition, usual class: inhibitors | 12% of 420,000 active | AID 686979; also: potency is read from the fitted curve at half-maximal effect; nearly all actives have a fitted effect of over 55% in size
#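 Chicken DT40 Tdp1-/- cells complemented with human TDP1, 400 cells/well, exposed to compounds plus 20 nM camptothecin for at least 48 h at 37 C; viability read as ATP content by CellTiter-Glo luminescence.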
# Six1-Eya2 inh – inhibitors of human Six1/Eya2 interaction; AID 651725; AlphaScreen GST-Six1/His-Eya2 binding, biochemical; hits give low values; 0.56% of 360,000 active; activity change, % (no concentration beside the values); Q15475+O00167; in the data active = activity change below about -65%; inconclusive = mostly about -30% to -63%
#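 Homogeneous AlphaScreen proximity assay pairing GST-Six1 with His-tagged Eya2 (added as 5X mix: 250 nM and 500 nM) in 50 mM Tris pH 8.0, 300 mM NaCl, 1 mM TCEP. Glutathione donor and nickel acceptor beads; 1 h, 37 °C, dark.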
# TDP1 inh – inhibitors of human tyrosyl-DNA phosphodiesterase TDP1 | recombinant TDP1, AlphaScreen DNA substrate cleavage | 0.28% of 350,000 active | Q9NUW8 | AID 485290 | Potency, µM (doses to about 130 µM), for inactives: top-dose activity change, negative = inhibition, actives largely listed as inhibitors; also: potency is read from the fitted curve at half-maximal effect; nearly all actives have a fitted effect of over 40% in size
# Target sequence (Q9NUW8 whole entry, looked up): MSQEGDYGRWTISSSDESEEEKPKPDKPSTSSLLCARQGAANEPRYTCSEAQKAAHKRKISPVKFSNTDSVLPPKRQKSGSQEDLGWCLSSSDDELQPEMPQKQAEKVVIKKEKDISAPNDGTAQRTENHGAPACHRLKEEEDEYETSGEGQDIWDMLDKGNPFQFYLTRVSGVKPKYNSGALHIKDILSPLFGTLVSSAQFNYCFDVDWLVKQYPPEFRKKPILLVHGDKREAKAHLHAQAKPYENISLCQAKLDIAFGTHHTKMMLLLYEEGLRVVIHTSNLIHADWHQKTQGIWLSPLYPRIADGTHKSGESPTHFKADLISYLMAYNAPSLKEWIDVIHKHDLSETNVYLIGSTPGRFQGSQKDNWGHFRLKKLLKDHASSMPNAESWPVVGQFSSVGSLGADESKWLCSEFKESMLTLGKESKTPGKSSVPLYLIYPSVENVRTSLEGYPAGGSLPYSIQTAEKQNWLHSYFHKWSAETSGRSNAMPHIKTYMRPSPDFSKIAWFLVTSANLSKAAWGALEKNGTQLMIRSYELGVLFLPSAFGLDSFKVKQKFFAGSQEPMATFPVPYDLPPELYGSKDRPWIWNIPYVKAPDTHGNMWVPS
#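 Tdp1 1 nM final; 15 min RT w/ cpd; substrate 15 nM, 5 min; beads 10 ug/ml, 10 min; AlphaScreen read. Neg ctrl: no enzyme.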
# Active calls of the source: *; u = inconclusive; x = no result given; [ ] = another dose, or the depositor's remark. A selection: hits, their analogues and other compounds. The true share with any hit is near 18%. Unless noted, calls follow the shape of the dose curve; as a rule, active = well fitted curve in the direction sought with a large enough effect; inconclusive = small, poorly fitted or top-dose-only effect, or another doubt; inactive = no such curve, though single readings can be large; an effect the other way counts as inactive or inconclusive. % is scaled to controls: 0 for no effect and ±100 for the full control effect.
SMILES,CtBP-E1A inh,DT40 TDP1 no CPT,IL-1B inflam inh,TDP1 cell CPT,Six1-Eya2 inh,TDP1 inh
CCOC(=O)c1c(C)[nH]c(C(=O)CN2C(=O)NC(C)(C)C2=O)c1C,4,-2%,-9,4%,-1,7%
CCCCNC(=O)C1CCC(Cn2c(=O)c3sccc3n(Cc3ccccc3)c2=O)CC1 (configuration not stated),x,4%,x,0%,x,-2%
O=C1CC(C(=O)Nc2ccccc2)N=C(N2CCCCC2)N1 (configuration not stated),15,-30%,32,-4%,2,1%
O=C(Cn1nnc(-c2ccccc2)c1COc1ccc2ccccc2c1)NCC1CC1,-3,u,-9,18µM*,-15,x
COc1cc(/C=C/C(=O)OCC(=O)N(C)Cc2ccccc2)cc(OC)c1OC,x,u,18,u,5,1%
O=C(c1cccc(C(=O)N(c2ccccn2)C2CCCCC2)c1)N(c1ccccn1)C1CCCCC1,18,9.2µM*,-21,12µM*,0,5%
O=c1c(Cl)c(Cl)cnn1Cc1ccc(F)cc1,4,13µM*,-99*,-112%,4,5%
CN(CC(=O)Nc1ccc(F)cc1)C(=O)COc1ccc([N+](=O)[O-])cc1Cl,-14,u,-26,u,1,2%
Cc1cccn2c(=O)c3cc(C#N)c(=O)n(-c4nnc(SCc5ccc(F)cc5)s4)c3nc12,x,u,x,u,x,-5%
COc1cc(C2c3c(oc4ccc(C)cc4c3=O)C(=O)N2Cc2ccc(F)cc2)ccc1O (configuration not stated),x,-11%,x,5%,x,-2%
COc1cccc(CC(=O)Nc2ccc3nc(Nc4cccc(C(F)(F)F)c4)cc(C)c3c2)c1,x,18µM*,x,u,x,4%
COc1ccc(-c2csc(NCc3ccco3)n2)cc1C,-13,u,-52*,-27%,-24,14%
CCc1cccc(NC(=O)c2ccc3c(c2)c(C)c(C)n3Cc2ccc(F)cc2)c1,x,u,x,15µM*,x,0%
COc1ccc(/C=N/NC(=O)c2cccc([N+](=O)[O-])c2)cc1OS(=O)(=O)c1ccccc1,6,16µM*,-19,u,1,8%
CCn1c(O)c(N=NC(=O)CNC(=O)Cc2ccccc2)c2ccccc21,-13,18%,-9,-20%,-1,2%
COc1ccccc1C(=O)C1CCCN(Cc2cn[nH]c2C2CCCCC2)C1 (configuration not stated),-2,u,u,2%,0,x
Cc1ccc(S(=O)(=O)Nc2cc3c(cc2NCc2ccccc2)n(C)c(=O)n3C)cc1,x,16µM*,x,9.2µM*,x,0%[12.3 µM]
CC(C)(C)OC(=O)[C@H](Cc1ccccc1)NC(=O)c1nc[nH]c1C(=O)NC1CCN(C(=O)OC(C)(C)C)CC1,x,16µM*,-6,23µM*,-12,8%
Cc1nc2ccccc2n1CC(=O)OCC(=O)N1CCC(C)CC1,5,0%,9,4%,5,1%
Cc1nn(CCC(=O)NCc2ccc(OC(C)C)cc2)c(=O)c2nn(-c3ccccc3)c(C)c12,0,7%,u,-16%,3,1%
CCCc1cc(C(=O)NC2CCCC2)no1,8,u,-6,u,6,3%
Cc1ccc(C(CC(=O)Nc2cc(C)cc(C)c2)N2Cc3ccccc3C2=O)cc1 (configuration not stated),x,23µM*,x,15µM*,x,6%
O=C(CSCc1nc2ccccc2[nH]1)N1CCN(c2ccc(F)cc2)CC1,0,18µM*,u,23µM*,21,8%
CCCCNC(=O)C1(C)CCCCN1CC(=O)c1ccc(OC)cc1 (configuration not stated),-10,26µM*,-10,16µM*,9,x
c1ccc2c(Nc3ccc4c(c3)OCCO4)c3c(nc2c1)CCCC3,-25,16µM*,-134*,4.6µM*,u,5%
SMILES,CtBP-E1A inh,DT40 TDP1 no CPT,IL-1B inflam inh,TDP1 cell CPT,Six1-Eya2 inh,TDP1 inh
COc1ccc(Nc2nc(-c3sc(C)nc3C)cs2)c(OC)c1,-23,8.2µM*,-14,6.5µM*,-29,12%
Cc1c2cnn(CC(=O)O)c(=O)c2c(C)n1Cc1ccccc1,2,10%,7,9%,-1,4%
CC(=O)N1CC[n+]2c(-c3ccc(Cl)cc3)csc21,-2,23µM*,-2,26µM*,6,0%
CCCN(CCC)CCCNC(=O)c1cc2c(-c3ccc(OC)c(OC)c3)nn(C)c2s1,u,4.6µM*,-52*,15µM*,u,-5%
CC(C)CN1CCC1(C)C(=O)Nc1cccc(C#N)c1 (configuration not stated),7,-26%,25,-11%,3,x
CC1CCC2(CC1)NC(=O)N(CC(=O)c1ccc(CNC(=O)C(C)(C)C)s1)C2=O (configuration not stated),8,-1%,8,-29%,7,0%[56.1 µM]
S=C(NCc1ccccc1)N1CCN(Cc2ccc3c(c2)OCO3)CC1,-6,u,-7,-4%,-12,-3%
CCCCOC(=O)C(=O)Nc1cccc(-c2nn[nH]n2)c1,x,-2%,x,14%,x,x
CCOc1cc(N2CCOCC2)c(OCC)cc1NC(=O)c1cccc(N(C)C)c1,-3,21µM*,-3,u,-23,6%
CCc1ccc(C2CC(c3cccc(Cl)c3)n3nc(N)nc3N2)cc1 (configuration not stated),2,15µM*,x,15µM*,-2,8%
CCC(C)[C@H](NC(=O)N1CCn2c1nc1ccccc12)C(=O)NCCc1ccc(OC)c(OC)c1 (some centres not stated),x,16µM*,-9,15µM*,-6,2%
CCCCCCC(=O)N(O)C1CC(=O)N(c2ccc(F)cc2)C1=O (configuration not stated),3,2.9µM*,-88*,1.6µM*,0,10%
CCOc1cc(N2CCOCC2)c(OCC)cc1NC(=O)CC12CC3CC(CC(C3)C1)C2,u,18µM*,-10,13µM*,u,-7%
Cc1cc(C(=O)OCC(=O)NCc2ccco2)c(C)n1-c1ccc(F)cc1,-4,0.82µM*,21,0.65µM*,-19,8%
CC(C)NC(=O)C1CCN(C(=O)c2cnn(-c3ccccc3)c2-n2cccc2)CC1,x,-8%,x,-16%,x,3%
COc1ccc(C(=O)Nc2ccc(OCC(F)(F)C(F)F)c(C(F)(F)F)c2)cc1OC,1,11µM*,-23,11µM*,-1,2%
Cc1cccc(/C=N\NC(=O)c2ccc(Cl)cc2)c1O,-25,u,118,4.6µM*,-9,6%
